# According to PMC11006913:
# Changes are numbered by the printed parent chain.
# What was measured:
# Assay in all cases: PBM; 200 nM protein, PBS
# Conditions in all cases: dsDNA, one strand shown
# PAX4 [1] = biological target: T1, PAX4 (Homo sapiens, UniProt O43316 9-242, R200K)
# T1 sequence: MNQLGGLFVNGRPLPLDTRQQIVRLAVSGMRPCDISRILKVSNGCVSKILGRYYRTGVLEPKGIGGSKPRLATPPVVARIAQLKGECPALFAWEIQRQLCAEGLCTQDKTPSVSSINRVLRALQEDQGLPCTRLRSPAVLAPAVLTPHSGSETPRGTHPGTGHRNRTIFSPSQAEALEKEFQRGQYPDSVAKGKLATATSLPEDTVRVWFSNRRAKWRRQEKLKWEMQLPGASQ
# HOXC9 [2] = biological target: HOXC9 (Homo sapiens, UniProt P31274 178-260, K195R)
# Sequence of HOXC9 (Homo sapiens, UniProt P31274 178-260, K195R) (P31274 178-260 K195R): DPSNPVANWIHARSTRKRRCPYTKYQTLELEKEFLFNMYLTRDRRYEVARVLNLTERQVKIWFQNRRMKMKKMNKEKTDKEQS
# HOXC9 [3] = biological target: HOXC9 (Homo sapiens, UniProt P31274 178-260)
# Sequence of HOXC9 (Homo sapiens, UniProt P31274 178-260) (P31274 178-260): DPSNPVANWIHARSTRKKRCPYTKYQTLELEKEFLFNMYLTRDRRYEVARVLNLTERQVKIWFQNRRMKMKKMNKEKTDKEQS
# HOXC9 [4] = biological target: HOXC9 (Homo sapiens, UniProt P31274 178-260, R193K)
# Sequence of HOXC9 (Homo sapiens, UniProt P31274 178-260, R193K) (P31274 178-260 R193K): as the sequence (P31274 178-260) above, with R16K counted along it
# HOXD13 [5] = biological target: HOXD13 (Homo sapiens, UniProt P35453 263-343)
# Sequence of HOXD13 (Homo sapiens, UniProt P35453 263-343) (P35453 263-343): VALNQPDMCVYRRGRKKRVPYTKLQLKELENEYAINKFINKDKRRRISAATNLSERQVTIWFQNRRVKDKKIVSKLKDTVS
# HOXD13 [6] = biological target: HOXD13 (Homo sapiens, UniProt P35453 263-343, T313A)
# Sequence of HOXD13 (Homo sapiens, UniProt P35453 263-343, T313A) (P35453 263-343 T313A): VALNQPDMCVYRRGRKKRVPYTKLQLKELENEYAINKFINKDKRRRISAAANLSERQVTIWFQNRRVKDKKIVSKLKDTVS
# HOXC9 [7] = biological target: HOXC9 (Homo sapiens, UniProt P31274 178-260, R222W)
# Sequence of HOXC9 (Homo sapiens, UniProt P31274 178-260, R222W) (P31274 178-260 R222W): as the sequence (P31274 178-260) above, with R45W counted along it
# ALX3 [8] = biological target: ALX3 (Homo sapiens, UniProt O95076 139-225, N203Q)
# Sequence of ALX3 (Homo sapiens, UniProt O95076 139-225, N203Q) (O95076 139-225 N203Q): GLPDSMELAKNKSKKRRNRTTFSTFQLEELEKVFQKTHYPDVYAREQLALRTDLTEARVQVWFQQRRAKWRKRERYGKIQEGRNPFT
# ALX3 [9] = biological target: ALX3 (Homo sapiens, UniProt O95076 139-225)
# Sequence of ALX3 (Homo sapiens, UniProt O95076 139-225) (O95076 139-225): as the sequence (O95076 139-225 N203Q) above, with Q65N counted along it
# ALX3 [10] = biological target: ALX3 (Homo sapiens, UniProt O95076 139-225, L168Q)
# Sequence of ALX3 (Homo sapiens, UniProt O95076 139-225, L168Q) (O95076 139-225 L168Q): as the sequence (O95076 139-225 N203Q) above, with L30Q, Q65N counted along it
# ALX3 [11] = biological target: ALX3 (Homo sapiens, UniProt O95076 139-225, L168V)
# Sequence of ALX3 (Homo sapiens, UniProt O95076 139-225, L168V) (O95076 139-225 L168V): as the sequence (O95076 139-225 N203Q) above, with L30V, Q65N counted along it
# ALX3 [12] = biological target: ALX3 (Homo sapiens, UniProt O95076 139-225, N203S)
# Sequence of ALX3 (Homo sapiens, UniProt O95076 139-225, N203S) (O95076 139-225 N203S): as the sequence (O95076 139-225 N203Q) above, with Q65S counted along it
# PAX4 [13] = biological target: T2, PAX4 (Homo sapiens, UniProt O43316 9-242, F177Y)
# T2 sequence: T1 sequence with F169Y, K192R
# HOXC10 [14] = biological target: HOXC10 (Homo sapiens, UniProt Q9NYD6 254-340)
# Sequence of HOXC10 (Homo sapiens, UniProt Q9NYD6 254-340) (Q9NYD6 254-340): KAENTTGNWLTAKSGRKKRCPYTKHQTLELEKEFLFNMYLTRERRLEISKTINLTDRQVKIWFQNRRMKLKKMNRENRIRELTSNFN
# HOXC10 [15] = biological target: HOXC10 (Homo sapiens, UniProt Q9NYD6 254-340, K271E)
# Sequence of HOXC10 (Homo sapiens, UniProt Q9NYD6 254-340, K271E) (Q9NYD6 254-340 K271E): as the sequence (Q9NYD6 254-340) above, with K18E counted along it
# PRRX1 [16] = biological target: PRRX1 (Homo sapiens, UniProt P54821 80-166, F113S)
# Sequence of PRRX1 (Homo sapiens, UniProt P54821 80-166, F113S) (P54821 80-166 F113S): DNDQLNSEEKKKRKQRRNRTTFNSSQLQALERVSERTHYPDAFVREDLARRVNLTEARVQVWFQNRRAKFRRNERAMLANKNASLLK
# PRRX1 [17] = biological target: PRRX1 (Homo sapiens, UniProt P54821 80-166)
# Sequence of PRRX1 (Homo sapiens, UniProt P54821 80-166) (P54821 80-166): as the sequence (P54821 80-166 F113S) above, with S34F counted along it
sequence,measurement,setting,value
GATAATGA,binding signal,PAX4 [1],"11.2 upbm affinity estimate (log intensity, higher = more binding, comparable within an allelic series)"
CGAGGCAC,binding signal,HOXC9 [2],"9.69 upbm affinity estimate (log intensity, higher = more binding, comparable within an allelic series)"
same,binding signal,HOXC9 [3],"9.79 upbm affinity estimate (log intensity, higher = more binding, comparable within an allelic series)"
same,binding signal,HOXC9 [4],"9.72 upbm affinity estimate (log intensity, higher = more binding, comparable within an allelic series)"
same,binding signal,HOXD13 [5],"9.71 upbm affinity estimate (log intensity, higher = more binding, comparable within an allelic series)"
same,binding signal,HOXD13 [6],"9.78 upbm affinity estimate (log intensity, higher = more binding, comparable within an allelic series)"
same,binding signal,HOXC9 [7],"9.7 upbm affinity estimate (log intensity, higher = more binding, comparable within an allelic series)"
CCAGGCAG,binding signal,ALX3 [8],"7.78 upbm affinity estimate (log intensity, higher = more binding, comparable within an allelic series)"
same,binding signal,ALX3 [9],"7.65 upbm affinity estimate (log intensity, higher = more binding, comparable within an allelic series)"
same,binding signal,ALX3 [10],"7.7 upbm affinity estimate (log intensity, higher = more binding, comparable within an allelic series)"
same,binding signal,ALX3 [11],"7.82 upbm affinity estimate (log intensity, higher = more binding, comparable within an allelic series)"
same,binding signal,ALX3 [12],"7.76 upbm affinity estimate (log intensity, higher = more binding, comparable within an allelic series)"
CCTGCCCC,binding signal,PAX4 [1],"9.03 upbm affinity estimate (log intensity, higher = more binding, comparable within an allelic series)"
same,binding signal,PAX4 [13],"9 upbm affinity estimate (log intensity, higher = more binding, comparable within an allelic series)"
GCTGCGCC,binding signal,ALX3 [8],"7.68 upbm affinity estimate (log intensity, higher = more binding, comparable within an allelic series)"
same,binding signal,ALX3 [9],"7.52 upbm affinity estimate (log intensity, higher = more binding, comparable within an allelic series)"
same,binding signal,ALX3 [10],"7.66 upbm affinity estimate (log intensity, higher = more binding, comparable within an allelic series)"
same,binding signal,ALX3 [11],"7.62 upbm affinity estimate (log intensity, higher = more binding, comparable within an allelic series)"
same,binding signal,ALX3 [12],"7.7 upbm affinity estimate (log intensity, higher = more binding, comparable within an allelic series)"
AGACCAGC,binding signal,PAX4 [1],"9.14 upbm affinity estimate (log intensity, higher = more binding, comparable within an allelic series)"
same,binding signal,PAX4 [13],"9.22 upbm affinity estimate (log intensity, higher = more binding, comparable within an allelic series)"
CGCTGGCC,binding signal,PAX4 [1],"8.99 upbm affinity estimate (log intensity, higher = more binding, comparable within an allelic series)"
same,binding signal,ALX3 [8],"7.62 upbm affinity estimate (log intensity, higher = more binding, comparable within an allelic series)"
same,binding signal,ALX3 [9],"7.39 upbm affinity estimate (log intensity, higher = more binding, comparable within an allelic series)"
same,binding signal,PAX4 [13],"9.14 upbm affinity estimate (log intensity, higher = more binding, comparable within an allelic series)"
same,binding signal,ALX3 [10],"7.58 upbm affinity estimate (log intensity, higher = more binding, comparable within an allelic series)"
same,binding signal,ALX3 [11],"7.61 upbm affinity estimate (log intensity, higher = more binding, comparable within an allelic series)"
same,binding signal,ALX3 [12],"7.65 upbm affinity estimate (log intensity, higher = more binding, comparable within an allelic series)"
GCAGGGCC,binding signal,HOXC10 [14],"10 upbm affinity estimate (log intensity, higher = more binding, comparable within an allelic series)"
same,binding signal,HOXC10 [15],"10 upbm affinity estimate (log intensity, higher = more binding, comparable within an allelic series)"
GACCGTGC,binding signal,PRRX1 [16],"9.27 upbm affinity estimate (log intensity, higher = more binding, comparable within an allelic series)"
same,binding signal,PRRX1 [17],"9.23 upbm affinity estimate (log intensity, higher = more binding, comparable within an allelic series)"
CGGGGGGA,binding signal,HOXD13 [5],"9.17 upbm affinity estimate (log intensity, higher = more binding, comparable within an allelic series)"
same,binding signal,HOXD13 [6],"9.29 upbm affinity estimate (log intensity, higher = more binding, comparable within an allelic series)"
CAGGCACG,binding signal,PRRX1 [16],"9.38 upbm affinity estimate (log intensity, higher = more binding, comparable within an allelic series)"
same,binding signal,PRRX1 [17],"9.24 upbm affinity estimate (log intensity, higher = more binding, comparable within an allelic series)"
CCCGCGGG,binding signal,PRRX1 [16],"9.46 upbm affinity estimate (log intensity, higher = more binding, comparable within an allelic series)"
same,binding signal,PRRX1 [17],"9.2 upbm affinity estimate (log intensity, higher = more binding, comparable within an allelic series)"
ACCCCCGT,binding signal,ALX3 [8],"7.64 upbm affinity estimate (log intensity, higher = more binding, comparable within an allelic series)"
same,binding signal,ALX3 [9],"7.58 upbm affinity estimate (log intensity, higher = more binding, comparable within an allelic series)"
same,binding signal,ALX3 [10],"7.58 upbm affinity estimate (log intensity, higher = more binding, comparable within an allelic series)"
same,binding signal,ALX3 [11],"7.57 upbm affinity estimate (log intensity, higher = more binding, comparable within an allelic series)"
same,binding signal,ALX3 [12],"7.61 upbm affinity estimate (log intensity, higher = more binding, comparable within an allelic series)"
CGGGACCA,binding signal,HOXC10 [14],"10.1 upbm affinity estimate (log intensity, higher = more binding, comparable within an allelic series)"
same,binding signal,HOXC10 [15],"10.1 upbm affinity estimate (log intensity, higher = more binding, comparable within an allelic series)"
CCCCCGTA,binding signal,PRRX1 [16],"9 upbm affinity estimate (log intensity, higher = more binding, comparable within an allelic series)"
same,binding signal,ALX3 [8],"7.68 upbm affinity estimate (log intensity, higher = more binding, comparable within an allelic series)"
same,binding signal,ALX3 [9],"7.71 upbm affinity estimate (log intensity, higher = more binding, comparable within an allelic series)"
same,binding signal,ALX3 [10],"7.65 upbm affinity estimate (log intensity, higher = more binding, comparable within an allelic series)"
same,binding signal,ALX3 [11],"7.65 upbm affinity estimate (log intensity, higher = more binding, comparable within an allelic series)"
same,binding signal,ALX3 [12],"7.65 upbm affinity estimate (log intensity, higher = more binding, comparable within an allelic series)"
same,binding signal,PRRX1 [17],"9.39 upbm affinity estimate (log intensity, higher = more binding, comparable within an allelic series)"
CCAACGGA,binding signal,PRRX1 [16],"9.38 upbm affinity estimate (log intensity, higher = more binding, comparable within an allelic series)"
same,binding signal,PRRX1 [17],"9.16 upbm affinity estimate (log intensity, higher = more binding, comparable within an allelic series)"
GAGCCGGC,binding signal,HOXC10 [14],"10 upbm affinity estimate (log intensity, higher = more binding, comparable within an allelic series)"
same,binding signal,ALX3 [8],"7.82 upbm affinity estimate (log intensity, higher = more binding, comparable within an allelic series)"
same,binding signal,HOXC10 [15],"9.91 upbm affinity estimate (log intensity, higher = more binding, comparable within an allelic series)"
same,binding signal,ALX3 [9],"7.87 upbm affinity estimate (log intensity, higher = more binding, comparable within an allelic series)"
same,binding signal,ALX3 [10],"7.74 upbm affinity estimate (log intensity, higher = more binding, comparable within an allelic series)"
same,binding signal,ALX3 [11],"7.7 upbm affinity estimate (log intensity, higher = more binding, comparable within an allelic series)"
same,binding signal,ALX3 [12],"7.79 upbm affinity estimate (log intensity, higher = more binding, comparable within an allelic series)"
CAGGGTCC,binding signal,HOXC10 [14],"10 upbm affinity estimate (log intensity, higher = more binding, comparable within an allelic series)"
same,binding signal,HOXC10 [15],"10 upbm affinity estimate (log intensity, higher = more binding, comparable within an allelic series)"
